{
  "source": "the OligoGym collection",
  "data": [
    {"target": "BST2", "assay": "pooled miR-30 sensor sort-seq; sequence = guide strand", "conditions": "shRNA", "values": [
      {"sequence": "TGAAGCTTATGGTTTAATGTAG", "sensor-assay potency score (higher = more potent)": -0.303},
      {"sequence": "TACAGCGCTTATCCCCGTCTTC", "sensor-assay potency score (higher = more potent)": -1.34},
      {"sequence": "TTTAATGTAGTGATCTCTCCCT", "sensor-assay potency score (higher = more potent)": 0.397},
      {"sequence": "TCTCACGCTTAAGACCTGGTTT", "sensor-assay potency score (higher = more potent)": -0.474},
      {"sequence": "TTGTCCGCGATTCTCACGCTTA", "sensor-assay potency score (higher = more potent)": -0.717},
      {"sequence": "TTCTCAGTCGCTCCACCTCTGC", "sensor-assay potency score (higher = more potent)": -1.51},
      {"sequence": "TCAGTCGCTCCACCTCTGCAGA", "sensor-assay potency score (higher = more potent)": -1.23},
      {"sequence": "TTAATGTAGTGATCTCTCCCTC", "sensor-assay potency score (higher = more potent)": -0.16},
      {"sequence": "TCGCTGTTGGCCTTGATGGTGA", "sensor-assay potency score (higher = more potent)": -1.17}
    ]},
    {"target": "BTAF1", "assay": "pooled miR-30 sensor sort-seq; sequence = guide strand", "conditions": "shRNA", "values": [
      {"sequence": "TAGAGTGTAATTATACCTCTGT", "sensor-assay potency score (higher = more potent)": 0.377},
      {"sequence": "TAAAGTATTAATTACATCCTGA", "sensor-assay potency score (higher = more potent)": -0.104},
      {"sequence": "TAGAACTTTCGGAAGTAGGTTC", "sensor-assay potency score (higher = more potent)": -0.237},
      {"sequence": "TTTTGATCTTGCATATTCCTGG", "sensor-assay potency score (higher = more potent)": -0.211},
      {"sequence": "TAAGAGTACAATAATAGTCTTG", "sensor-assay potency score (higher = more potent)": -0.191},
      {"sequence": "TTTACTGCTTTTGACAACTTTG", "sensor-assay potency score (higher = more potent)": -1.03},
      {"sequence": "TAACCAGTTCACACCATCCTGC", "sensor-assay potency score (higher = more potent)": -0.839},
      {"sequence": "TAATACTATTTGTTGAAGCTGT", "sensor-assay potency score (higher = more potent)": 0.361},
      {"sequence": "TTACTCAACAGTTCCATCCAAA", "sensor-assay potency score (higher = more potent)": -0.305},
      {"sequence": "TTGATCTTGCATATTCCTGGGC", "sensor-assay potency score (higher = more potent)": 0.499},
      {"sequence": "TACAGCAACAAAGTGCTCCTAA", "sensor-assay potency score (higher = more potent)": 0.633},
      {"sequence": "TAGCTTCAACAGCTTGTCCTGC", "sensor-assay potency score (higher = more potent)": -0.281}
    ]},
    {"target": "BVES", "assay": "pooled miR-30 sensor sort-seq; sequence = guide strand", "conditions": "shRNA", "values": [
      {"sequence": "TTTCATACAAGAAAGGTTCTGA", "sensor-assay potency score (higher = more potent)": 0.905},
      {"sequence": "TTCTGCTCCTTCTTCTATCGGT", "sensor-assay potency score (higher = more potent)": 0.109},
      {"sequence": "TTATATCCAAGGCACATCGGTA", "sensor-assay potency score (higher = more potent)": -1.03},
      {"sequence": "TTCTTCTATCGGTTTCATCTTG", "sensor-assay potency score (higher = more potent)": -0.512},
      {"sequence": "TCTTCTATCGGTTTCATCTTGG", "sensor-assay potency score (higher = more potent)": 0.0355},
      {"sequence": "TAGTCTTCTGAACAAATCTGGA", "sensor-assay potency score (higher = more potent)": -1.1},
      {"sequence": "TTCCTTTTCAATCTTTACCGGT", "sensor-assay potency score (higher = more potent)": -0.474},
      {"sequence": "TTATCATCTGCAATAATGGTGA", "sensor-assay potency score (higher = more potent)": -0.542},
      {"sequence": "TTTTTCACCTTTGTGCATCTGA", "sensor-assay potency score (higher = more potent)": 0.533},
      {"sequence": "ATTTGCTACATGAAAAACCAGA", "sensor-assay potency score (higher = more potent)": -1.03},
      {"sequence": "TTAGTCTTCTGAACAAATCTGG", "sensor-assay potency score (higher = more potent)": 0.0292},
      {"sequence": "TTGTGCATCTGAGTTGATCTAA", "sensor-assay potency score (higher = more potent)": 0.0688}
    ]},
    {"target": "BZW1", "assay": "pooled miR-30 sensor sort-seq; sequence = guide strand", "conditions": "shRNA", "values": [
      {"sequence": "TTGTGAAGTGTTCAACACTTTG", "sensor-assay potency score (higher = more potent)": -1.21},
      {"sequence": "TTCTTCAGCATTTTTGAGCCAT", "sensor-assay potency score (higher = more potent)": -0.303},
      {"sequence": "TTACTTCATCTTCAAAACCTTT", "sensor-assay potency score (higher = more potent)": -1.14},
      {"sequence": "TTCTTCTTCAGCATTTTTGAGC", "sensor-assay potency score (higher = more potent)": -0.679},
      {"sequence": "TTGCTCAAGGAAAACACTCTTC", "sensor-assay potency score (higher = more potent)": -0.371},
      {"sequence": "TTCAAGAACAGCAGCAGCTTTT", "sensor-assay potency score (higher = more potent)": -0.773}
    ]}
  ]
}
